The nature of assay [1]: Quantitative High-Throughput drug screen in 47 multiple myeloma cell lines against the NCATS MIPE library collection: KHM11_PLB cell viability assay (AID 1918962). Also: nearly all actives have a fitted effect of over 35% in size. Also: potency is read from the fitted curve at half-maximal effect. The essentials: (§1)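 CellTiter-Glo luminescence (ATP) after 48 h compound exposure, 37C/5% CO2; 500 cells/well; MIPE 4.0 approved/investigational drugs pinned in; DMSO = 100%, media only = 0% viability.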
The nature of assay [2]: Quantitative High-Throughput drug screen in 47 multiple myeloma cell lines against the NCATS MIPE library collection: JIM3_ECACC cell viability assay (AID 1918963; also: nearly all actives have a fitted effect of over 35% in size; also: potency is read from the fitted curve at half-maximal effect). The procedure, abridged: as §1
Assay [3] in a line: Quantitative High-Throughput drug screen in 47 multiple myeloma cell lines against the NCATS MIPE library collection: JIM1_ECACC cell viability assay (AID 1918964; also: potency is read from the fitted curve at half-maximal effect). The essentials: (§2)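 CellTiter-Glo ATP luminescence gave viability after 48 h compound treatment at 37C of 500 multiple myeloma cells per well. Normalisation used DMSO-only wells as 100% and media-only wells as 0% viability; primary qHTS of approved and investigational drugs.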

The nature of assay [4]: Quantitative High-Throughput drug screen in 47 multiple myeloma cell lines against the NCATS MIPE library collection: INA6_PLB cell viability assay (AID 1918965; also: nearly all actives have a fitted effect of over 55% in size; also: potency is read from the fitted curve at half-maximal effect). The essentials:
(§3)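 Myeloma cells (500 per well) were exposed to MIPE 4.0 compounds by pin transfer and incubated 48 hours at 37C, 5% CO2. Viability was read as ATP by CellTiter-Glo luminescence, normalised to DMSO (100%) and media-only (0%) wells.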

A short description of assay [5]: Quantitative High-Throughput drug screen in 47 multiple myeloma cell lines against the NCATS MIPE library collection: JJN3_DSMZ cell viability assay (AID 1918966; also: nearly all actives have a fitted effect of over 50% in size; also: potency is read from the fitted curve at half-maximal effect). The essentials: as §2
Assay [6] in a line: Quantitative High-Throughput drug screen in 47 multiple myeloma cell lines against the NCATS MIPE library collection: H1112_PLB cell viability assay (AID 1918967; also: nearly all actives have a fitted effect of over 30% in size; also: potency is read from the fitted curve at half-maximal effect). The procedure, abridged:
as §2

Assay [7] can be described thus: Quantitative High-Throughput drug screen in 47 multiple myeloma cell lines against the NCATS MIPE library collection: Karpas25_ECACC cell viability assay (AID 1918968; also: nearly all actives have a fitted effect of over 35% in size; also: potency is read from the fitted curve at half-maximal effect). The essentials: as §2
Assay [8] is described as follows: Quantitative High-Throughput drug screen in 47 multiple myeloma cell lines against the NCATS MIPE library collection: KMS12BM_JCRB cell viability assay (AID 1918971). Also: nearly all actives have a fitted effect of over 35% in size. Also: potency is read from the fitted curve at half-maximal effect. The essentials:
(§4)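 Inhibition of cell viability is measured here. Each line was plated at 500 cells per well, treated with MIPE 4.0 drugs, kept 48 hours at 37C, then assayed for ATP content by CellTiter-Glo luminescence.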

A short description of assay [9]: Quantitative High-Throughput drug screen in 47 multiple myeloma cell lines against the NCATS MIPE library collection: KMS12PE_JCRB cell viability assay (AID 1918972). Also: nearly all actives have a fitted effect of over 30% in size. Also: potency is read from the fitted curve at half-maximal effect. The procedure, abridged:
as §3

The nature of assay [10]: Quantitative High-Throughput drug screen in 47 multiple myeloma cell lines against the NCATS MIPE library collection: KMS20_JCRB cell viability assay (AID 1918973). Also: nearly all actives have a fitted effect of over 45% in size. Also: potency is read from the fitted curve at half-maximal effect. The essentials:
as §2

Assay [11] can be described thus: Quantitative High-Throughput drug screen in 47 multiple myeloma cell lines against the NCATS MIPE library collection: KMS26_JCRB cell viability assay (AID 1918975). Also: nearly all actives have a fitted effect of over 45% in size. Also: potency is read from the fitted curve at half-maximal effect. The procedure, abridged: as §4
Assay [12] in a line: Quantitative High-Throughput drug screen in 47 multiple myeloma cell lines against the NCATS MIPE library collection: MMM1_PLB cell viability assay (AID 1918976). Also: nearly all actives have a fitted effect of over 35% in size. Also: potency is read from the fitted curve at half-maximal effect. The essentials:
(§5)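 Myeloma cells (500/well) treated with MIPE 4.0 compounds for 48 h at 37 °C, 5% CO2. Viability read as ATP via CellTiter-Glo luminescence after 5 min at RT; DMSO-only wells = 100%, media-only = 0% viability.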

Assay [13] can be described thus: Quantitative High-Throughput drug screen in 47 multiple myeloma cell lines against the NCATS MIPE library collection: MOLP8_DSMZ cell viability assay (AID 1918977). Also: potency is read from the fitted curve at half-maximal effect; nearly all actives have a fitted effect of over 45% in size. The essentials:
as §5

Assay [14] is described as follows: Quantitative High-Throughput drug screen in 47 multiple myeloma cell lines against the NCATS MIPE library collection: NCIH929_DSMZ cell viability assay (AID 1918978). Also: nearly all actives have a fitted effect of over 35% in size. Also: potency is read from the fitted curve at half-maximal effect. The procedure, abridged:
as §5

The nature of assay [15]: Quantitative High-Throughput drug screen in 47 multiple myeloma cell lines against the NCATS MIPE library collection: MM1S_ATCC cell viability assay (AID 1918980). Also: nearly all actives have a fitted effect of over 45% in size. Also: potency is read from the fitted curve at half-maximal effect. The essentials:
as §5

A short description of assay [16]: Quantitative High-Throughput drug screen in 47 multiple myeloma cell lines against the NCATS MIPE library collection: KMS27_JCRB cell viability assay (AID 1918970). Also: nearly all actives have a fitted effect of over 30% in size. Also: potency is read from the fitted curve at half-maximal effect. The procedure, abridged: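 Luminescent ATP read-out (CellTiter-Glo, 5 min at room temperature) after 48 h compound exposure of 500 KMS27_JCRB cells per well; DMSO wells define full viability and media-only wells zero.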

Assay [17] can be described thus: Quantitative High-Throughput drug screen in 47 multiple myeloma cell lines against the NCATS MIPE library collection: OCIMY1_PLB cell viability assay (AID 1918979). Also: nearly all actives have a fitted effect of over 35% in size. Also: potency is read from the fitted curve at half-maximal effect. The procedure, abridged: as §5
Assay [18] is described as follows: Quantitative High-Throughput drug screen in 47 multiple myeloma cell lines against the NCATS MIPE library collection: LP1_DSMZ cell viability assay (AID 1918982). Also: nearly all actives have a fitted effect of over 35% in size. Also: potency is read from the fitted curve at half-maximal effect. The essentials:
as §5

Assay [19] is described as follows: Quantitative High-Throughput drug screen in 47 multiple myeloma cell lines against the NCATS MIPE library collection: MM1R_ATCC cell viability assay (AID 1918981). Also: nearly all actives have a fitted effect of over 35% in size. The procedure, abridged:
as §5

Assay [20] can be described thus: Quantitative High-Throughput drug screen in 47 multiple myeloma cell lines against the NCATS MIPE library collection: KMS21BM_JCRB cell viability assay (AID 1918974). Particulars: ATP luminescence, 48 h; viability: at 45.8 µM (top of the series). The procedure, abridged: as §2

Results filed as inconclusive are left out. Calls of active or inactive are those of the source. Calls follow the shape of the dose curve; as a rule, active = well fitted curve in the direction sought with a large enough effect; inconclusive = small, poorly fitted or top-dose-only effect, or another doubt; inactive = no such curve, though single readings can be large; an effect the other way counts as inactive or inconclusive.

`NC1(c2ccc(-c3nc4ccn5c(=O)[nH]nc5c4cc3-c3ccccc3)cc2)CCC1`: the Potency was 5.9 µM (active) in assay [1]; 0.662 µM (active) in assay [2]; 1.48 µM (active) in assay [3]; 11.8 µM (active) in [4]; 5.26 µM (active) in assay [5]; 0.0833 µM (active) in assay [6]. Moreover, the Potency in assay [7] is 5.26 µM (active); in [8], 23.5 µM (active); in assay [9] it was 0.296 µM (active); in assay [10], 5.26 µM (active); in assay [11] it was 14.8 µM (active); in [12] it was 0.332 µM (active). Moreover, the figures for the Potency in assay [13], in assay [14] and in [15] were 3.72 µM (active), 0.059 µM (active) and 0.662 µM (active), respectively.

Consider `COc1cc(NCc2ccc3nc(N)nc(N)c3c2C)cc(OC)c1OC`, for which the Potency is 8.33 µM (active) in [1]; 0.418 µM (active) in assay [2]; 2.96 µM (active) in [3]; 1.32 µM (active) in assay [4]; 3.72 µM (active) in [5]; 2.64 µM (active) in [6]. In addition, the Potency is 4.18 µM (active) in assay [7]; 0.59 µM (active) in assay [16]; 13.2 µM (active) in [8]; 0.935 µM (active) in [9]; 7.43 µM (active) in assay [10]; 8.33 µM (active) in [12]. The Potency in assay [13] is 5.26 µM (active); in assay [14], 3.72 µM (active); in assay [17], 13.2 µM (active); in [15], 8.33 µM (active); in assay [18], 1.48 µM (active).

Take `CC(C)(C#N)c1cc(Cn2cncn2)cc(C(C)(C)C#N)c1`: the Potency result in [1], in assay [2], in assay [4], in assay [6], in assay [16] and in assay [9] was “inactive” each time. Further, the Potency entry in [10], in [11], in [14], in [15], in assay [19] and in [18] was “inactive” each time. The Potency in assay [5] is 2.35 µM (active); in [12], 1.32 µM (active).

On to `CCn1cc(C(=O)O)c(=O)c2cc(F)c(N3CCNCC3)nc21`, for which the Potency entry in [1], in [2], in assay [4], in [5], in assay [7] and in assay [16] was “inactive” throughout. Moreover, in [10], the Potency entry was “inactive”.

With `COc1cc([C@@H]2c3cc4c(cc3[C@H](O)[C@H]3COC(=O)[C@H]23)OCO4)cc(OC)c1OC`, the Potency result in assay [1], in [2], in assay [3], in assay [4], in [5] and in [16] was “inactive” in each case. Besides, the Potency result in assay [9], in assay [20], in assay [12], in assay [14], in [15] and in assay [18] was “inactive” in each case.

Take `C#CCN[C@@H]1CCc2ccccc21`: the Potency entry in assay [1], in [2], in assay [6], in assay [9], in assay [10] and in assay [11] was “inactive” each time. Further, the Potency entry in assay [14], in assay [15] and in [18] was “inactive” each time. Besides, the figures for the Potency in [8] and in assay [12] were 11.8 µM (active) and 23.5 µM (active), respectively.

On to `CN(C)CCc1c[nH]c2ccc(CS(=O)(=O)N3CCCC3)cc12`, for which the Potency in [1] was 16.6 µM (active); in assay [4], 0.0074 µM (active); in assay [16], 23.5 µM (active). The Potency result in [3], in assay [5], in assay [6], in assay [8], in [11] and in assay [14] was “inactive” throughout. Moreover, the Potency entry in assay [17] and in assay [18] was “inactive” throughout.

The values are drawn from PubChem BioAssay (NCATS).
